# Test results as given in PubChem BioAssay (NCI).
# Compounds without any hit were thinned out: in the full panel of roughly 79,000, 15% have a hit. Values without a mark were called inactive. Activity calls are given as the source filed them. No stated cut-off is given here; in the data, active means growth inhibition above about 70%; inactive means the rest. *1 amine or outer side, *2 acyl side, *3 side chain or, on linkers, in order; H or OH if unused. Where a SMILES comes first, the peptide text is derived from it. Bridges are numbered along the chain shown (N, C = ends). Roman numbers before positions name the chains, in order. [ ]: non-standard residue; d: D form. Actinocin(9to1) = Cc1c2oc3c(C)ccc(C(=O)[*:1])c3nc-2c(C(=O)[*:2])c(N)c1=O; NMeV = CN[CH](C(=O)O)C(C)C; Pip = O=C(O)[CH]1CCCCN1; Sar = CNCC(=O)O
# Legend:
# [1] = NCI Yeast Anticancer Drug Screen. Data for the rad50 strain (AID 155);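 further: 0% = growth of vehicle-only cultures of the same strain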; details: S. cerevisiae rad50 strain growth inhibition, hits give high values
# How it was run: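 Cells are treated with compound, grown, and their growth is then scored against vehicle-only cultures of the same repair-deficient yeast strain.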
# [2] = NCI Yeast Anticancer Drug Screen. Data for the mec2-1 strain (AID 157); details: S. cerevisiae mec2-1 strain, hits give high values
# How it was run: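 Compounds were applied to mec2-1 yeast cells. Their growth was then compared with that of vehicle-treated cultures to give growth inhibition.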
# [3] = NCI Yeast Anticancer Drug Screen. Data for the sgs1 mgt1 strain (AID 161);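 further: 0% = growth of cultures given vehicle only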; details: S. cerevisiae sgs1 mgt1 strain, hits give high values
# How it was run: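 This yeast growth screen uses a strain with defined DNA-repair lesions; compound-treated growth is compared with vehicle-treated growth.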
# [4] = NCI Yeast Anticancer Drug Screen. Data for the cln2 rad14 strain (AID 165);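 further: 0% = growth equal to vehicle treated cultures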; details: S. cerevisiae cln2 rad14 strain, hits give high values
# How it was run: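 Strain: cln2 rad14 yeast, altered in cell cycle control and DNA damage repair. Read-out: growth inhibition vs vehicle.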
# [5] = NCI Yeast Anticancer Drug Screen. Data for the bub3 strain (AID 167); details: S. cerevisiae bub3 mutant strain, hits give high values
# How it was run: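 Part of a panel of yeast mutants defective in DNA damage repair or cell cycle regulation. Each strain is grown with compound, and inhibition is calculated relative to solvent-treated cultures.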
# [6] = NCI Yeast Anticancer Drug Screen. Data for the mlh1 rad18 strain (AID 175); details: S. cerevisiae mlh1 rad18 strain growth inhibition, hits give high values
# How it was run: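 A repair-deficient yeast strain is exposed to test compound, and growth is scored relative to vehicle-treated controls.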
# [7] = at 5.0 µM (retest, dose inferred, filed as 0.5)
# [8] = at 50.0 µM (retest, dose inferred, filed as 5.0)
Structure (SMILES),"growth inhibition [1, 7] [%]","growth inhibition [1, 8]",growth inhibition ([1]; at 50.0 µM),"growth inhibition [2, 7] [%]","growth inhibition [2, 8]",growth inhibition ([2]; at 50.0 µM),"growth inhibition [3, 7] [%]","growth inhibition [3, 8]",growth inhibition ([3]; at 50.0 µM),"growth inhibition [4, 7] [%]","growth inhibition [4, 8]",growth inhibition ([4]; at 50.0 µM),"growth inhibition [5, 7] [%]","growth inhibition [5, 8]",growth inhibition ([5]; at 50.0 µM),"growth inhibition [6, 7] [%]","growth inhibition [6, 8]",growth inhibition ([6]; at 50.0 µM)
Cc1cc(NC(=S)SCc2ccc(Cl)cc2)ccc1F,5,66%,97.5% (active),1,70% (active),96% (active),2,95% (active),97.8% (active),-7,99% (active),88% (active),19,97% (active),98.5% (active),2,89% (active),96.4% (active)
Oc1ccc(C2CCc3ccccc32)cc1 (configuration not stated),-6,98% (active),99.6% (active),-36,98% (active),99.8% (active),-7,98% (active),99.1% (active),-11,98% (active),99.3% (active),-28,94% (active),99.5% (active),-7,98% (active),99.4% (active)
CCc1ccc(/C=C/C(=O)C2CN(CC)CCC2(O)/C=C/c2ccc(CC)cc2)cc1 (configuration not stated),4,99% (active),91.5% (active),2,99% (active),92.8% (active),2,99% (active),92% (active),4,99% (active),89.8% (active),8,98% (active),91.2% (active),13,99% (active),91.5% (active)
Cc1ccc(OC/C=C/c2cccc(C#N)c2)cc1,-3,2%,-0.45%,3,-2%,11.2%,0,18%,-2.05%,-6,-11%,44%,0,12%,-0.9%,-5,-1%,43.5%
COC(=O)N(C[C@@H]1C=CCCC1)c1ccccc1I,29,66%,88.3% (active),29,61%,91.2% (active),26,63%,89.6% (active),29,34%,87.5% (active),47,74% (active),91% (active),41,70% (active),89.9% (active)
[N-]=[N+]=Nc1c(-c2ccccc2)c(=O)n(-c2ccccc2)c2ccccc12,-19,93% (active),88% (active),-20,94% (active),92.8% (active),-10,95% (active),90% (active),12,95% (active),90% (active),-2,94% (active),90% (active),-13,96% (active),86.4% (active)
COC1=CC(=O)c2c(O)c3c(c(O)c2C1=O)C=C(C)OC3O (configuration not stated),-3,34%,85.5% (active),-2,31%,88% (active),-27,22%,89% (active),7,20%,47.1%,-4,44%,85.8% (active),-9,52%,89.3% (active)
COC(=O)/C(C#N)=C1\NC(=O)CC(c2ccccc2)C1C#N (configuration not stated),12,20%,-25.2%,9,16%,-27.1%,21,20%,9.25%,5,19%,-1.3%,10,13%,-0.9%,23,18%,-16.7%
O=C1C=C(OCC=C(C(F)(F)F)C(F)(F)F)C(=O)c2ccccc21,-6,18%,55.1%,27,68%,64.8%,24,74% (active),66.9%,-1,25%,49.4%,1,52%,67.2%,45,67%,80.3% (active)
CS(=O)(=O)OCCN(CCOS(C)(=O)=O)c1ccc(C=Nc2ccc(-c3csc(-c4ccc(Br)cc4)n3)cc2)cc1,33,95% (active),94% (active),43,96% (active),97.2% (active),18,90% (active),94.2% (active),19,92% (active),81.2% (active),-4,90% (active),74.8% (active),60,96% (active),96% (active)
C(=C\c1cnnc2ccccc12)/c1cccnc1,11,45%,20.8%,18,37%,-10.8%,11,35%,2.15%,6,32%,42.6%,6,22%,-13.2%,8,36%,13.7%
O=C(/C=C/C(=N\Nc1ccccc1)c1ccccc1)c1ccccc1,21,90% (active),37.9%,23,99% (active),13.9%,27,96% (active),26.4%,46,98% (active),30.9%,67,99% (active),21.5%,47,95% (active),72% (active)
CNC(=S)N(C)C(=S)Nn1c(=O)c(C)nn(C)c1=S,-24,59%,70.8% (active),-23,96% (active),79.7% (active),-19,50%,87% (active),-3,66%,57.9%,-18,77% (active),78.4% (active),-27,97% (active),72.5% (active)
O=C1Oc2ccccc2C(=O)/C1=C/N1C(=O)/C(=C/c2ccc3c(c2)OCO3)SC1=S,7,76% (active),60.9%,-7,78% (active),47.8%,4,66%,80.2% (active),-13,82% (active),70.5% (active),31,30%,66.3%,-4,77% (active),44.3%
Cc1cc(NC(=S)SCc2ccc3c(c2)OCO3)ccc1Br,38,98% (active),89.7% (active),28,98% (active),91.6% (active),54,98% (active),91.2% (active),40,99% (active),87.2% (active),49,98% (active),91.2% (active),34,98% (active),89.7% (active)
Cc1cccc(N2C(c3ccccc3)c3ccc(C)cc3NS2=O)c1 (configuration not stated),2,-1%,98.7% (active),2,-2%,98.8% (active),1,-2%,99.1% (active),1,1%,98.7% (active),-2,-1%,99.2% (active),-4,-7%,99.2% (active)
"Cc1c2oc3c(C)ccc(C(=O)NC4C(=O)NC(C(C)C)C(=O)N5CCCCC5C(=O)N(C)CC(=O)N(C)C(C(C)C)C(=O)OC4C)c3nc-2c(C(=O)NC2C(=O)NC(C(C)C)C(=O)N3CCCCC3C(=O)N(C)CC(=O)N(C)C(C(C)C)C(=O)OC2C)c(N)c1=O (configuration not stated) (I: TV[Pip][Sar][NMeV] / II: TV[Pip][Sar][NMeV]; ester I:1-I:C, II:1-II:C; linker I:N-II:N via Actinocin(9to1); configuration not given here)",-11,91% (active),69.4%,-22,43%,48.3%,7,28%,59.4%,6,64%,29.3%,0,80% (active),73.6% (active),10,79% (active),45.6%
O=c1cc(Cl)c(Cl)nn1-c1ccccc1,9,80% (active),89.2% (active),12,75% (active),50.5%,7,71% (active),40.3%,6,60%,71.8% (active),4,84% (active),45.5%,2,86% (active),41.2%
NC(=O)c1oc([N+](=O)[O-])c(-c2ccccc2)c1-c1ccccc1,9,38%,12.4%,5,50%,16.6%,14,61%,55.4%,-6,10%,-22.6%,16,80% (active),92.2% (active),11,78% (active),64.2%
